Source: PubChem (several laboratories)
3CLpro inhibitor – SARS-CoV 3CLpro protease inhibition; P0C6X7; recombinant SARS-CoV 3CLpro, quenched FRET peptide cleavage; inhibition, % at 6 µM; actives 0.14% (n = 290,000); AID 1706; in the data active = inhibition above about 12%
PriA SSB inh – inhibitors of Klebsiella pneumoniae PriA binding to SSB C-terminal tail. AlphaScreen SSBct-PriA binding, biotinylated peptide. inhibition, % at 33 µM. actives 0.6% (n = 430,000). AID 1272365; in the data active = inhibition mostly above about 37%, no sharp cut-off; inactive = mostly below about 20%;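 also: plate controls were negative control peptide for no effect and reference peptide for full effect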
MazEF act – activators of E. coli MazEF toxin-antitoxin RNase. activation, % at 20 µM. FAM/BHQ RNA-DNA oligo cleavage fluorescence, 5 h. AID 504720. actives 0.32% (n = 350,000). P0AE70; in the data active = activation above about 50%
Target sequence (P0AE70 whole entry, looked up): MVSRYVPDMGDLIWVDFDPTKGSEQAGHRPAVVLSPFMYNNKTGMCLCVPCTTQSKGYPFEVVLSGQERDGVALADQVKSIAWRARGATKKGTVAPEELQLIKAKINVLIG
Y pestis TopoI – Y. pestis Topo-I inhibition via cleavage products; Y. pestis Topo-I cleavage product accumulation, plate reader; activity, % at 10 µM; actives 0.064% (n = 360,000); AID 504884; in the data active = activity above about 50%, passing the limit was not always enough
The depositor's hits bear a star; i = inactive; · = no result shown; + = active, no number; ! = not active in a repeat. The list is not random: actives were taken first. Their share in the collection is about 0.9%.

SMILES	3CLpro inhibitor	PriA SSB inh	MazEF act	Y pestis TopoI
Cc1ccccc1-c1ccc(/C=C2/SC(N3CCOCC3)=NC2=O)o1	2	-5	151*	14
Cc1nc(-c2ccc(N3CCN(C(=O)c4ccc(=O)oc4)CC3)nc2)no1	·	1	·	·
Cc1nnc(NC(=O)c2cc(-c3ccccn3)nc3ccccc23)s1	·	-14	·	·
COc1cc(OC)cc(C(=O)Nc2c(C)cccc2C(C)C)c1	·	-4	·	·
O=C(NC(c1ccccc1)c1ccccc1)c1c[nH]c(=O)n(Cc2ccccc2Cl)c1=O	·	-21	·	·
CCCOc1cc2c(C#N)c(N3CCCC3)nc(N)c2c(N)n1	·	-1	63*	19
COc1ccc(C)cc1Nc1n[n+](-c2ccccc2)c(-c2ccc(SC)cc2)s1	-4	3	6	20
CC(C)CNS(=O)(=O)c1ccc2nc(NC(=O)c3ccccn3)sc2c1	·	96*	·	·
COc1ccc(Cn2c(=O)[nH]c3cc(C(=O)NCc4ccc5c(c4)OCO5)ccc3c2=O)cc1	4	8	182*	-5
O=C(COc1ccc(F)cc1)Nc1nc(-c2ccccn2)cs1	·	58*	8	-2
CSc1ccc(-c2sc(Nc3ccccc3)n[n+]2-c2ccccc2)cc1	-2	3	7	4
COc1ccc(C)cc1S(=O)(=O)NCCc1ccc2c(c1)CCCN2C	·	65*	·	·
O=C(NCc1ccccc1)C(=O)NCC(c1ccco1)N1CCc2ccccc2C1 (configuration not stated)	·	1	·	·
CCN(CC)c1ccc2cc(C(=O)Nc3ccccn3)c(=O)oc2c1	2	14	+	-2
CCOc1ccc(N/C=C/C(=O)c2ccc(OC)cc2)c([N+](=O)[O-])c1	6	·	91*	-4
CCOC(=O)COc1ccc2c(=O)c(Oc3ccccc3Br)c(C)oc2c1	·	-4	·	·
Cc1ccc(S(=O)(=O)N2CCC(S(=O)(=O)Cc3ccco3)CC2)s1	·	-11	·	·
CN(C)CCCN(C(=O)c1ccc(S(=O)(=O)N(C)Cc2ccccc2)cc1)c1nc2cc3c(cc2s1)OCO3	1	40*!	-32	-7
CN(C)c1cccc(C(=O)NCc2ccc(C(=O)c3ccco3)s2)c1	·	12	·	·
CC(=O)Cc1nsc(NC(=O)c2cc(-c3ccc(Cl)cc3[N+](=O)[O-])oc2C)n1	·	-9	·	·
O=C(O)c1ccc(N=Cc2c(O)ccc3ccccc23)cc1	-1	5	0	-13
NC(N)=NS(=O)(=O)c1ccc(NC(=S)NC(=O)c2ccc(Br)cc2)cc1	0	-9	59*	4
COc1ccc(C2c3ccc4ccccc4c3Oc3ncn(CCCN(C)C)c(=N)c32)cc1 (configuration not stated)	-12	1	50*	-3
Cc1ccc(C)c(NC(=O)CCC(=O)NN=Cc2cc([N+](=O)[O-])ccc2O)c1	·	-1	·	·
COc1cc(OC)cc(C(=O)/C=C2\Sc3ccccc3N2C)c1	-5	-4	0	4
SMILES	3CLpro inhibitor	PriA SSB inh	MazEF act	Y pestis TopoI
CC1=NCCN1S(=O)(=O)c1cc([N+](=O)[O-])ccc1Cl	3	35*!	2	-7
O=C(Cc1ccccc1)Nc1nnc(-c2ccco2)o1	3	1	5	8
CCCNC(=O)Cn1c(=O)/c(=C\c2ccc(-c3cccc([N+](=O)[O-])c3)o2)s/c1=C\C(=O)C(C)(C)C	-1	·	175*	-5
CCN(CC)S(=O)(=O)c1ccc(C(=O)/C=C/c2ccc(-c3ccc([N+](=O)[O-])cc3)o2)cc1	0	-18	298*	-6
O=C(C1CCCCC1)N1CCN(c2ccc(-c3ccccc3)nn2)CC1	·	2	·	·
Cc1cccc(CN2CCCN(Cc3ccc(Cl)cc3)S2(=O)=O)c1	6	-12	-6	57*
O=C(Nc1nnc(-c2cccs2)o1)c1ccc2ncsc2c1	·	-6	·	·
C=CCN=c1scc(-c2ccc(C)cc2)n1/N=C/c1ccccn1	·	+	·	·
Cc1ccc2[nH]c3nc(SCCN4CCOCC4)nnc3c2c1	-2	-22	8	-8
CCCN(CCC)c1ccc(C(=S)N2CCOCC2)cc1	·	37*	·	·
CN(C)c1ccc(N=Nc2ccccc2Br)cc1	-1	57*	-3	-24
C=CCOc1ccc(/C=N/NC(=O)CC#N)cc1OC	·	i	·	·
Cn1c(N/N=C/c2cc3ccccc3nc2Cl)nc2ccccc21	-1	·	207*	14
Cc1ccc(NC2=C(Cl)C(=O)c3ccccc3C2=O)cc1	-4	11	-1	-11
COC(=O)Cn1cc(/C=C2\C(=O)NC(=O)N(c3ccc(OC)cc3)C2=O)c2ccccc21	1	-4	111*	-1
CC[n+]1c(/C=C/C=C/N(C(C)=O)c2ccccc2)sc2ccccc21	5	2	154*	-24
